# Many of the other results were omitted from the sample, so hits are more common in it than they were.
# NSD2 inh – blocks human NSD2 histone methyltransferase activity; O96028; NSD2-SET H3K36me1 DELFIA fluorescence, biochemical; inhibition, % at 12.5 µM; 0.07% of 44,000 active; in the data active = inhibition above about 54%, passing the limit was not always enough;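 note: inhibitors reduce the monomethyl H3K36 fluorescence signal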
# * hit, by the source's call.
SMILES,NSD2 inh
C[C@@H]1CCCCO[C@H](CN(C)Cc2ccncc2)[C@@H](C)CN([C@@H](C)CO)C(=O)c2cc(NC(=O)CCCN(C)C)ccc2O1,-4.9
C[C@@H]1CCCCO[C@H](CN(C)S(=O)(=O)c2cccs2)[C@H](C)CN([C@@H](C)CO)C(=O)c2cc(NS(C)(=O)=O)ccc2O1,-4.3
O=c1c(O[C@@H]2O[C@H](CO)[C@@H](O)[C@H](O)[C@H]2O)c(-c2ccc(O)c(O)c2)oc2cc(O)cc(O)c12,26.6
COc1cc([C@H]2OC[C@H]3[C@@H]2CO[C@@H]3c2ccc(O)c(OC)c2)ccc1O,10.6
COc1ccc(C2Oc3c(OC)cc(CCCO)cc3C2CO)cc1OC1OC(CO)C(O)C(O)C1O (configuration not stated),10.8
COc1cccc(-c2ccc3c(c2)O[C@H](CN(C)Cc2ccncc2)[C@H](C)CN([C@@H](C)CO)S3(=O)=O)c1,1.1
CC1(C)CC[C@]2(C(=O)O[C@@H]3O[C@H](CO)[C@@H](O)[C@H](O)[C@H]3O)CC[C@]3(C)C(=CCC4[C@@]5(C)C[C@@H](O)[C@H](O)[C@@](C)(CO)C5[C@H](O)C[C@]43C)C2C1 (some centres not stated),17.2
C[C@@H]1O[C@@H](O[C@@H]2[C@@H](O)[C@H](O[C@@H]3[C@@H](O)[C@@H](O)[C@H](O[C@H]4[C@H](OC(=O)[C@]56CCC(C)(C)C[C@H]5C5=CCC7[C@@]8(C)C[C@H](O)[C@H](O[C@@H]9O[C@H](C(=O)O)[C@@H](O)[C@H](O)[C@H]9O)[C@@](C)(CO)C8[C@H](O)C[C@@]7(C)[C@]5(C)C[C@H]6O)O[C@@H](CO)[C@@H]4O)O[C@H]3C)OC[C@H]2O)[C@H](O)[C@H](O)[C@H]1O (some centres not stated),73.9*
C[C@@H]1CN([C@@H](C)CO)C(=O)c2cc(C#Cc3cccc(F)c3)cnc2O[C@H]1CN(C)C(=O)c1ccccc1F,-0.5
C[C@@H]1CN([C@H](C)CO)C(=O)Cc2cc(NC(=O)Nc3ccccc3)ccc2O[C@@H]1CN(C)CC1CC1,7.5
CN(C)CC(=O)Nc1ccc2c(c1)[C@H]1C[C@H](CC(=O)NCCc3ccccc3)O[C@H](CO)[C@H]1O2,-7.3
C[C@@H]1O[C@@H](Oc2ccc(C3Oc4cc(O)cc(O)c4C(=O)C3O)cc2O)[C@H](O)[C@H](O)[C@H]1O (some centres not stated),33.2
CCN(CC)c1ccc(/C=N/NC(=O)c2ccc(C(=O)NO)cc2)c(O)c1,11.2
C[C@H]1CN([C@@H](C)CO)C(=O)c2cccc(NS(=O)(=O)c3ccc(Cl)cc3)c2O[C@@H]1CN(C)S(=O)(=O)c1cn(C)cn1,17.4
CC(C)=CCC[C@@H](C)C/C=N/NC(=O)CCCCCCC(=O)Nc1ccccc1O,0.3
COc1ccc(-c2ccc3c(c2)O[C@H](CN(C)C(C)=O)[C@H](C)CN([C@@H](C)CO)S3(=O)=O)cc1,-2.1
CCCC#Cc1ccc2c(c1)O[C@@H](CN(C)Cc1ccncc1)[C@@H](C)CN([C@H](C)CO)S2(=O)=O,-46.4
C[C@@H]1CN([C@H](C)CO)S(=O)(=O)c2ccc(C3=CCCC3)cc2O[C@H]1CN(C)Cc1ccccn1,6.2
O=C(NO)c1ccc(C(=O)N/N=C/c2cccc(Oc3ccccc3)c2)cc1,1.1
C[C@H]1CN([C@@H](C)CO)C(=O)Cc2cc(NS(=O)(=O)c3cn(C)cn3)ccc2O[C@@H]1CN(C)Cc1ccc(C(F)(F)F)cc1,3.4
COC(=O)C1=COC(O[C@@H]2O[C@H](CO)[C@@H](O)[C@H](O)[C@H]2O)[C@H]2[C@@H]1[C@H](OC(=O)CCc1ccc(O)cc1)C[C@]2(C)O (some centres not stated),4.2
COc1cc(C[C@@H]2CO[C@@H](c3ccc(O)c(OC)c3)[C@@H]2CO)ccc1O,68.0*
C[C@H]1CN([C@@H](C)CO)C(=O)c2cc(-c3ccc(C#N)cc3)cnc2O[C@@H]1CN(C)CC1CCCCC1,12.6
COc1ccc(S(=O)(=O)N(C)C[C@H]2OCc3cn(nn3)CCCC(=O)N([C@H](C)CO)C[C@H]2C)cc1,1.3
O=C(O)CCCCCCC(=O)N/N=C/CCC1CCCCC1,2.2
SMILES,NSD2 inh
C[C@@H]1CCCCO[C@@H](CN(C)C(=O)Nc2ccc(C(F)(F)F)cc2)[C@@H](C)CN([C@@H](C)CO)C(=O)c2cc(N(C)C)ccc2O1,-3.3
COc1ccc(NC(=O)N(C)C[C@@H]2Oc3ccc(NC(=O)C4CC4)cc3C(=O)N([C@@H](C)CO)C[C@H]2C)cc1,0.6
O=c1c(O[C@@H]2O[C@H](CO)[C@H](O)[C@H](O)[C@H]2O)c(-c2cc(O)c(O)c(O)c2)oc2cc(O)cc(O)c12,85.3*
CCCC#Cc1cnc2c(c1)C(=O)N([C@@H](C)CO)C[C@H](C)[C@H](CN(C)C(=O)Nc1cc(F)ccc1F)O2,-4.3
C[C@H]1CN([C@@H](C)CO)C(=O)Cc2cc(NC(=O)Cn3cnnn3)ccc2O[C@H]1CN(C)Cc1ccc(Oc2ccccc2)cc1,0.3
O=C(/C=C/c1ccccc1)O[C@@H]1O[C@H](CO)[C@@H](O)[C@H](O)[C@H]1O,0.0
C[C@H](CO)N1C[C@H](C)[C@@H](CN(C)C(=O)Nc2ccc3c(c2)OCO3)Oc2cc(C3=CCCC3)ccc2S1(=O)=O,-2.2
COc1cc(C2Oc3c(OC)cc(CCCO)cc3C2CO)ccc1O[C@H]1O[C@H](C)[C@@H](O)[C@H](O)[C@@H]1O (some centres not stated),59.1*
C[C@H]1CN([C@@H](C)CO)C(=O)Cc2cc(NC(=O)Nc3cccc4ccccc34)ccc2O[C@H]1CN(C)C(=O)Nc1ccc2c(c1)OCO2,-9.0
Cc1ccc(S(=O)(=O)Nc2ccc3c(c2)CC(=O)N([C@@H](C)CO)C[C@@H](C)[C@H](CN(C)C(=O)Nc2ccc(F)cc2)O3)cc1,0.6
CC(=O)c1c(O)cc(O[C@@H]2O[C@H](CO)[C@@H](O)[C@H](O)[C@H]2O)cc1O,34.8
C[C@@H]1CCCCO[C@@H](CN(C)C(=O)Nc2ccccc2)[C@@H](C)CN([C@@H](C)CO)C(=O)c2cc(NS(=O)(=O)c3ccccc3)ccc2O1,-6.1
C[C@H](CO)N1C[C@H](C)[C@H](CN(C)S(=O)(=O)c2ccc(F)cc2)OCCCC[C@H](C)Oc2ccc(NC(=O)c3ccccc3)cc2C1=O,-0.9
COCC(=O)N(C)C[C@@H]1Oc2cc(-c3ccncc3)ccc2S(=O)(=O)N([C@H](C)CO)C[C@H]1C,2.4
Cc1noc(C)c1NC(=O)N(C)C[C@H]1OCCCC[C@H](C)Oc2ccc(NS(=O)(=O)c3cccs3)cc2C(=O)N([C@H](C)CO)C[C@@H]1C,6.3
CN(C)CCOC(=O)COc1ccc(Cl)cc1,4.2
COc1cccc(C#Cc2ccc3c(c2)O[C@@H](CN(C)C)[C@@H](C)CN([C@H](C)CO)S3(=O)=O)c1,2.1
C[C@H]1CN([C@@H](C)CO)C(=O)c2cc(-c3ccc(F)cc3)cnc2O[C@@H]1CN(C)C(=O)c1ccc(F)cc1,0.1
C[C@@H]1CN([C@H](C)CO)C(=O)c2cc(/C=C/c3ccccc3)cnc2O[C@H]1CN(C)S(=O)(=O)c1cccs1,-1.5
C[C@@H]1CN([C@H](C)CO)C(=O)c2cccc(NS(=O)(=O)c3ccc(F)cc3)c2O[C@H]1CN(C)S(=O)(=O)c1ccc(F)cc1,-1.0
C[C@@H]1CN([C@H](C)CO)C(=O)Cc2cc(NC(=O)Cc3cn(C)c4ccccc34)ccc2O[C@@H]1CN(C)C(=O)Nc1ccccc1,-0.9
COc1ccc(NC(=O)O[C@H]2[C@H](OC(=O)Nc3ccccc3-c3ccccc3)[C@H](OC(=O)Nc3ccccc3-c3ccccc3)[C@@H](OC)O[C@@H]2CO)cc1,-5.2
O=C(NO)c1ccc(C(=O)N/N=C/c2ccc(F)cc2)cc1,3.7
O=C(C(NS(=O)(=O)c1cccc2nsnc12)c1ccccc1)N1CCc2ccccc21 (configuration not stated),-2.6
COC(=O)CCCCCCC(=O)N/N=C/c1cc(F)ccc1O,1.8
